The results in this text go back to PubChem BioAssay (NCI).

Holding throughout (assay): NCI-60 one-dose screen, 48 h (100 = growth as untreated, 0 = no growth, -100 = all killed)
Conditions in all cases: 10 µM unless noted

Test [1] concerns HCT-15 colon.
Test [2] has as its system HT29 colon.
In test [3] the test system is SNB-75 CNS.
The subject of test [4] is SNB-19 CNS.
In test [5] the test system is U251 CNS.
Test [6] relates to PC-3 prostate.
For test [7], the system named is SK-MEL-5 melanoma.
For test [8], the system named is UACC-62 melanoma.
Test [9] deals with LOX IMVI melanoma.
Test [10] concerns SK-MEL-28 melanoma.

The panel holds about 83,000 compounds, 20% with a hit somewhere; the sample as a whole holds those more often.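 Percent growth is the endpoint: 0 to 100 indicates growth inhibition (40 means 60% inhibition), 0 means no net growth, and negative values indicate cell death.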 Unmarked numbers belong to inactive results. Activity calls are given as the source filed them. How the source made its calls: active means growth percent below 10; inactive means the rest.

In the case of `Cc1cc(C)nc(NS(=O)(=O)c2ccc(Nc3ccc4c5c(n(CCCN(C)C)c(=O)c4c3)-c3ccccc3C5=O)cc2)n1`, the growth in [1] is 90.3%; in test [2], 74.8%; in test [3], 79.5%; in [4], 91%; in [5], 75.3%; in test [6] it was 86.3%. The growth in test [7] is 85.6%; in test [8] it was 93.3%; in test [9], 72.6%; in test [10], 117%.

Turning to `COCCc1n(Cc2ccc3ccccc3c2)c2ccccc2[n+]1Cc1ccc2ccccc2c1`, the growth was 7.25% (active) in test [1]; -61.3% (active) in test [2]; -39.7% (active) in [3]; -73.8% (active) in [4]; -89.8% (active) in test [5]; -14.5% (active) in test [6]. The growth in [7] was -97.5% (active); in [8], -89.3% (active); in [9], -92.5% (active); in test [10], -46.4% (active).

For the molecule `CCOC(=O)CC[C@H](NC(=O)c1ccc(NC)c2ccccc12)C(=O)OCC`, the growth in test [1] is 96.1%; in [2], 105%; in test [3] it was 91.8%; in test [4] it was 92.4%; in test [5], 97.8%; in test [6] it was 80.2%. Also, the growth was 97.2% in [7], 89.7% in test [8], 93.8% in test [9] and 103% in [10].

On to `COC(=O)c1nc(-c2ccccc2)oc1S(=O)(=O)n1nc(C)cc1N`, for which the growth in [1] is 46.9%; in [2] it was 17.5%; in test [3], 82.3%; in test [4] it was 96.6%; in test [5], 101%; in [6], 104%. Also, the growth in test [7] was 92.3%; in test [8] it was 89.4%; in test [9], 76.8%; in [10], 87.4%.

As to `COC1=CC=CC2(OC)C3(O)CCCc4cccc(c43)N3C(=O)COC132` (stereo not given), the growth in test [1] is 103%; in test [2], 97.2%; in test [3], 84.2%; in test [4] it was 101%; in test [5], 97.3%; in test [6], 95.4%. In addition, the growth was 104% in test [7], 92% in test [8], 97.7% in [9] and 111% in test [10].

Take `COc1cc(C2=NN(C=O)C(c3cccc(Nc4ccnc5cc(C(F)(F)F)ccc45)c3)C2)cc(OC)c1OC` (stereo not given): the growth is 49.2% in test [1]; 15.3% in [2]; 77.7% in test [3]; 64.2% in [4]; 55.8% in test [5]; 31.7% in [6]. The growth in [7] is 43%; in test [8], 75.4%; in [9] it was 43.1%; in [10] it was 50.6%.

Regarding `COc1cc(C2CC(c3ccc(Nc4nc(NCCO)nc(NCCO)n4)cc3)=NN2c2cc(Cl)cc(Cl)c2)cc(OC)c1OC` (stereo not given), the growth is 16.3% in test [1]; -47% (active) in test [2]; -14.6% (active) in [3]; 17.4% in [4]; -36.2% (active) in test [5]; -42.1% (active) in test [6]. The growth is -45.8% (active) in test [7], 2.21% (active) in test [8], -60.2% (active) in test [9] and -70% (active) in [10].

For `COc1cc(NC(=O)COc2cc(C)nc3ccc(OC)cc23)cc(OC)c1`, the growth in [1] was 90.9%; in test [2], 91.7%; in test [3], 77.3%; in [4], 91.4%; in test [5] it was 91%; in test [6], 81.9%. Further, the growth is 76% in [7], 74.4% in test [8], 85.8% in test [9] and 102% in [10].

As for `O=[N+]([O-])c1ccc(N=Nc2c(O)c(N=Nc3cc([N+](=O)[O-])cc([N+](=O)[O-])c3O)cc(N=Nc3cc(S(=O)(=O)O)cc4cc(S(=O)(=O)O)cc(O)c34)c2O)cc1`, the growth was 101% in test [1]; 99.1% in [2]; 91.1% in test [3]; 105% in test [4]; 105% in [5]; 86.7% in test [6]. Moreover, the growth is 108% in [7], 95.5% in test [8], 90.1% in test [9] and 99% in test [10].

Consider `COc1c(O)cc2oc3cc(O[C@@H]4OC(C)[C@@H](O)[C@H](O)C4O)c(CC=C(C)C)c(O)c3c(=O)c2c1CC=C(C)C` (stereo not given in full), for which the growth in test [1] was 85.1%; in test [2], 84.3%; in test [3], 88.9%; in test [4], 102%; in test [5] it was 86.6%; in test [6], 74.9%. Further, the growth in test [7] is 91%; in test [8], 96.9%; in [9] it was 89.3%; in [10], 105%.

With `COc1ccccc1Nc1nnc(-c2ccc(Cl)cc2)o1`, the growth in test [1] was 33.1%; in test [2], 16.1%; in test [3], 55.1%; in test [4], 46.4%; in [5], 34.4%; in test [6], 56.7%. For the same molecule, the growth in [7] was 37.6%; in test [8], 51.8%; in [9], 51.7%; in [10], 64%.

On to `CN(C)CSc1nc2ccccc2s1`, for which the growth is 97.9% in [1]; 95% in test [2]; 75.2% in [3]; 110% in test [4]; 103% in test [5]; 74.8% in test [6]. Also, the growth is 96.9% in [7], 95.9% in [8], 90% in test [9] and 108% in [10].

As for `Nc1c(C(=O)Nc2cccc3ccccc23)sc2nc3c(cc12)CCCCC3`, the growth was 28.6% in test [1]; 19.1% in test [2]; 19.4% in test [3]; 27.2% in test [4]; 16.8% in test [5]; 34.1% in [6]. Also, the growth in test [7] was 37.1%; in [8], 38%; in test [9] it was 38.4%; in test [10], 71.7%.

With `N#C/C(=C/c1ccc(O)c([N+](=O)[O-])c1)c1nc(-c2ccc([N+](=O)[O-])cc2)cs1`, the growth is 24.7% in [1]; 52.7% in test [2]; 80.5% in test [3]; 34.5% in test [4]; 22.1% in test [5]; 29.9% in [6]. For the same molecule, the growth was 5.51% (active) in test [7], -17.2% (active) in test [8], 38.2% in test [9] and 35.5% in test [10].

Take `COc1cc(-c2csc(NC(=O)Nc3cc(Cl)cc(Cl)c3)n2)cc(OC)c1OC`: the growth in [1] is 14.5%; in [2], 21.9%; in test [3] it was -29.2% (active); in [4], 9% (active); in test [5] it was -80.1% (active); in [6], 10.7%. Besides, the growth is 54.5% in [7], -62.2% (active) in test [8], 6.77% (active) in test [9] and 30.6% in test [10].

As for `COc1ccc2[nH]c3nc4cnccc4cc3c2c1`, the growth in test [1] is 97.9%; in test [2], 99.7%; in test [3], 97.5%; in [4], 105%; in [5] it was 98.9%; in test [6] it was 104%. The growth in [7] was 108%; in test [8], 117%; in test [9] it was 105%; in test [10], 114%.

`O=c1nc(-c2ccccc2)c2cc(-c3ccc(N4CCCC4)nc3)ccc2[nH]1`: the growth in [1] is 44%; in test [2] it was 30.7%; in [3], 66.1%; in test [4] it was 66.4%; in test [5], 67.5%; in test [6], 65.7%. Further, the growth is 40.4% in test [7], 57.2% in [8], 57.2% in test [9] and 82.3% in test [10].

Regarding `CN1CCN(CC#CCOC(=O)CNC(=O)[C@]23CCC(C)(C)C[C@H]2C2=CC[C@@H]4[C@@]5(C)CC[C@H](O)C(C)(C)[C@@H]5CC[C@@]4(C)[C@]2(C)CC3)CC1`, the growth was 77% in [1]; 75.5% in test [2]; 80.9% in test [3]; 87.1% in test [4]; 83.3% in test [5]; 83.4% in test [6]. Also, the growth is 88.6% in [7], 90.3% in test [8], 81.3% in [9] and 104% in test [10].

Consider `C=C1C(=O)O[C@H]2[C@H]1CC/C(COC(=O)CCCCCCCCC(=O)OC/C1=C/CC[C@@]3(C)O[C@H]3[C@H]3OC(=O)C(=C)[C@@H]3CC1)=C\CC[C@@]1(C)O[C@@H]21`, for which the growth in test [1] was -31.6% (active); in test [2], -27.5% (active); in test [3], 58.4%; in [4] it was 43.8%; in test [5], 12.1%; in test [6] it was -6.62% (active). The growth in test [7] was -32.6% (active); in test [8] it was -18.8% (active); in test [9], -84.7% (active); in test [10] it was -12.8% (active).

Take `CCO/C=N/S(=O)(=O)c1cc2c(cc1Cl)NC=NS2(=O)=O`: the growth in test [1] was 107%; in test [2], 97.4%; in test [3], 106%; in test [4], 103%; in test [5] it was 95.4%; in [6] it was 92.3%. In addition, the growth in test [7] is 102%; in [8], 104%; in [9], 98.4%; in test [10], 120%.

As to `CCCCCCCc1n(Cc2ccc3ccccc3c2)c2ccccc2[n+]1Cc1ccc2ccccc2c1`, the growth in test [1] is -80% (active); in test [2] it was -84.3% (active); in test [3], -86.8% (active); in test [4] it was -77.9% (active); in [5], -79.8% (active); in test [6] it was -88.7% (active). In addition, the growth was -92.8% (active) in test [7], -89.6% (active) in test [8], -75.1% (active) in test [9] and -85.4% (active) in test [10].

Consider `COC(=O)c1cc2c3c(cc(O)c2[nH]1)N(C(=O)C1Cc2cc(OC)c(OC)c(OC)c2N1)CC3CCl` (stereo not given), for which the growth in test [1] was 1.13% (active); in test [2] it was -7.58% (active); in test [3], -32.9% (active); in test [4], -52% (active); in [5], -54.9% (active); in test [6] it was -17.1% (active). The growth in [7] was -94.6% (active); in [8] it was -61% (active); in test [9], -94.2% (active); in [10], -6.29% (active).

For the molecule `CC1CCN(CCCCCOc2ccc3oc4cc(Cl)ccc4c(=O)c3c2)CC1`, the growth was -16.9% (active) in test [1]; 5.89% (active) in [2]; 74.7% in [3]; 80.9% in [4]; 54.3% in test [5]; 64.3% in test [6]. The growth in test [7] was -72.2% (active); in test [8], -51% (active); in [9], -25.6% (active); in [10] it was 57.5%.

For the molecule `COc1cccc2c1-c1ccccc1C2=O`, the growth in test [1] was 33.3%; in test [2] it was 17.5%; in test [3] it was 18.1%; in test [4], 29%; in test [5], 17.8%; in test [6], 28.1%. In addition, the growth in [7] is 9.97% (active); in test [8], 33.3%; in test [9], 40.3%; in test [10], 47.9%.

For the molecule `COc1ccc(C(=O)c2cc(OC)c(C)c(OC)c2)cc1OC(=O)CCl`, the growth in test [1] is 12.4%; in [2], 55.6%; in test [3], 38.1%; in test [4], 28.4%; in test [5], 17.1%; in test [6], 13.4%. The growth in [7] was 9.8% (active); in test [8] it was 38%; in test [9] it was 21.8%; in test [10], 49.5%.

`CN(C)CCCn1c2c(c3cc(-c4ccco4)ccc3c1=O)C(=O)c1ccccc1-2`: the growth was 54.4% in test [1]; 21% in test [2]; 62.4% in [3]; 69.2% in test [4]; 80.4% in test [5]; 60% in [6]. The growth in test [7] was 78.3%; in test [8], 50.9%; in [9] it was 60.9%; in test [10], 103%.

For `O=C(Nc1nc2ccc(C(F)(F)F)cc2s1)c1cc(Cl)ccc1O`, the growth is 7.56% (active) in test [1]; -18% (active) in test [2]; 16.8% in test [3]; 20.5% in [4]; 8.44% (active) in test [5]; 7.15% (active) in [6]. Further, the growth in [7] was -46.1% (active); in [8] it was 13.3%; in [9], 5.71% (active); in test [10], 26.6%.
